# Bioassay records from PubChem BioAssay.
# The list is not random: actives were taken first. Their share in the collection is about 4%.
# Peg3 prom inh-1 – reduces Peg3 promoter-driven luciferase expression in HeLa; HeLa PEG-Prom luciferase reporter, luminescence, overnight; inhibition, % at 20 µM; 360,000 tested, 1.7% active; AID 588405;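 active = inhibition of at least 50% at 20 µM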
# HIF-2a block – blocks HIF-2a reporter activity. 786-0 RCC cells HIF-2a reporter, luciferase luminescence, overnight. inhibition, % at 18.8 µM. 360,000 tested, 0.72% active;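 active = inhibition of the luminescence signal of 40% or more relative to plate controls, in a single-dose primary screen at 18.75 µM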
# MITF TRPM1 inh – reduces MITF-dependent TRPM1 promoter luciferase signal | SK-MEL-5 TRPM1 promoter luciferase, 24 h | inhibition, % at 12.5 µM | 330,000 tested, 0.83% active | AID 488899;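 active = mean inhibition across replicates of 60% or more, whatever share of single replicates reaches that level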
# TROY signal inh – inhibitors of TROY-dependent NF-kB signaling | Q293 LMP1-TROYcd NF-kB luciferase reporter, 4 h | inhibition, % at 10 µM | 360,000 tested, 0.98% active;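 active = compounds whose plate-normalised and pattern-corrected inhibition of the luciferase reporter signal at the single screening dose is 50% or more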
# TWEAK-Fn14 inh – inhibitors of TWEAK-Fn14 interaction signaling; TWEAK-stimulated Fn14 reporter cells, luciferase luminescence, 8 h; inhibition, % at 10 µM; 360,000 tested, 2% active; AID 1159606; in the data active = inhibition above about 50%
# EBV LMP1 NFkB – inhibitors of Epstein-Barr LMP1-induced NF-kappaB reporter; 350,000 tested, 0.69% active; inhibition, % at 12.5 µM; LMP1-induced NF-kappaB luciferase reporter cells, luminescence; in the data active = inhibition above about 41%;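 also: 0% = neutral control wells and 100% = reference inhibitor control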
# Peg3 prom inh-2 – Peg3 promoter inhibition confirmation. shares compounds with Peg3 prom inh-1. HeLa PEG-Prom luciferase reporter, luminescence, overnight. inhibition, % at 20 µM. 1,300 tested, 84% active. AID 602417;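 active = at 20 µM dose, 40% or more inhibition averaged across four replicates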
# Mdm2-MdmX confirm – confirmation of inhibitors of human Mdm2/MdmX interaction, set 2 | shares compounds with HIF-2a block | SaOS-2 split-luciferase Mdm2/MdmX complementation, luminescence | inhibition, % at 8 µM | 740 tested, 99% active | AID 504601;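 active = mean inhibition of the luminescence signal across two replicates at or above 26 percent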
# Target sequence (O15151 whole entry, looked up): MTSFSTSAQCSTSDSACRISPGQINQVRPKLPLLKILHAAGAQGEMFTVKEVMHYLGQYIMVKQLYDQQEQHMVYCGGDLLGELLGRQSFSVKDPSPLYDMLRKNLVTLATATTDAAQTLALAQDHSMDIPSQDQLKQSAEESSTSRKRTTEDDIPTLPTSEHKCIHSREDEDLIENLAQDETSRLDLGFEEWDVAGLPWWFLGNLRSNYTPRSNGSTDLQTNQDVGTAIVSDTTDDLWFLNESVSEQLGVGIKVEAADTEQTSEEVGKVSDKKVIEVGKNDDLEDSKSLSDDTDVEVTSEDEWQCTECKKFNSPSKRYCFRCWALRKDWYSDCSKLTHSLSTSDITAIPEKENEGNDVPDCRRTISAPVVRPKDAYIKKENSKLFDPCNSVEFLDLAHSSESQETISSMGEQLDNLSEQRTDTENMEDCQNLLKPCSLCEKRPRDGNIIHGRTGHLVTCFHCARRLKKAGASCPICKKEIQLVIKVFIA
# Target sequence (Q00987 whole entry, looked up): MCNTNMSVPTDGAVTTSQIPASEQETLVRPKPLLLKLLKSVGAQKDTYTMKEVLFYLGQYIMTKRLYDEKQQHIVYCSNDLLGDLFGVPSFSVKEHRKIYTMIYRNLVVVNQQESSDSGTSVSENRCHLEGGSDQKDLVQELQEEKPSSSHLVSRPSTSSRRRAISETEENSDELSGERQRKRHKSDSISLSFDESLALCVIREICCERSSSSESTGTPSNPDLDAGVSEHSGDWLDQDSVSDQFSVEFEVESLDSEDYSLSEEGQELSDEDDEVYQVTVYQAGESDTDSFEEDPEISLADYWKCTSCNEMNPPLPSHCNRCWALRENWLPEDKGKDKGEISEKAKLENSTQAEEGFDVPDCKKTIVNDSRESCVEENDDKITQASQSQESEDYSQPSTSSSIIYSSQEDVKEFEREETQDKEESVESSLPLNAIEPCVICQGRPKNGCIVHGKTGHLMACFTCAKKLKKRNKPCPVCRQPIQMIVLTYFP
# HIF-2a inh conf – confirmation of HIF-2a inhibitors; shares compounds with HIF-2a block; 786-0 RCC cells, HIF-2a luciferase reporter luminescence, overnight; inhibition, % at 18.8 µM; 1,800 tested, 56% active; AID 651580;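 active = mean inhibition across four replicates of at least 40 percent at the single tested concentration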
# HIF-1a counter – counter-screen for HIF-2a inhibitors: HIF-1a inhibition in MiaPaCa-2 cells. shares compounds with HIF-2a block. inhibition, % at 18.8 µM. MiaPaCa-2 HIF-1a luciferase reporter, desferoxamine, overnight. AID 651589. 1,800 tested, 72% active;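 active = mean inhibition of the reporter signal across four replicates at the single tested dose of 50% or more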
# Active calls of the source: *; / = not tested or not shown.
SMILES,Peg3 prom inh-1,HIF-2a block,MITF TRPM1 inh,TROY signal inh,TWEAK-Fn14 inh,EBV LMP1 NFkB,Peg3 prom inh-2,HIF-2a inh conf,HIF-1a counter,others
CCCCn1c(N)c(C(=O)OCCOC)c2nc3ccccc3nc21,21.7,22.2,/,2.8,3.4,/,/,/,/,
Nc1cc(Cl)c2nonc2c1[N+](=O)[O-],107.3*,93.8*,93.1*,69.7*,57.7*,0.4,/,97.5*,103.1*,
C#C[C@@]1(O)CCC2C3CCC4=C/C(=N/OCC(=O)NC(CCC(N)=O)C(=O)O)CC[C@]4(C)C3CC[C@@]21C (stereo not given in full),-4.2,17.1,1.1,7.8,7.0,9.7,/,/,/,
CCCCCCCSc1cc(OC)c(CCNC)cc1OC,112.1*,43.9*,101.8*,-22.0,13.5,-65.7,/,8.5,106.1*,
CC1=CC2OC3CC4OC(=O)C=CC=CC(C(C)O)OCC(O)C(C)CC(=O)OCC2(CC1O)C4(C)C31CO1 (stereo not given),96.5*,75.8*,89.8*,84.2*,99.3*,83.6*,97.7*,73.3*,105.2*,
CCCCn1nnnc1C(C1CC1)N1CCC2(CC1)C(=O)NCN2c1ccccc1 (stereo not given),7.2,8.6,/,3.8,6.8,/,/,/,/,
NC(=S)c1cn(C2OC(CO)C(O)C2O)c2ncnc(N)c12 (stereo not given),107.0*,52.4*,81.9*,68.4*,103.2*,3.9,/,32.1,105.1*,
CCCCCSc1cc(OC)c(CCNC)cc1OC,21.8,15.7,4.6,3.1,-7.5,-16.2,/,/,/,
CCOP(=O)(OCC)OCC,-9.8,2.8,1.7,0.4,-0.3,-7.4,/,/,/,
O=C1NCN(c2ccccc2)C12CCN(C(c1cccs1)c1nnnn1Cc1ccccc1)CC2 (stereo not given),50.0*,15.7,/,7.8,3.9,/,40.5*,/,/,
c1ccc2c(c1)CSc1ccccc1C2C1=NCCN1 (stereo not given),15.5,5.3,-12.1,-15.4,27.7,-4.6,/,/,/,
COc1ccc(-n2nc(C(=O)NCC(=O)N3CCC4(CC3)OCCO4)c3ccccc3c2=O)cc1Cl,-166.9,-166.3,-41.4,-31.2,2.7,-29.9,/,/,/,
COc1ccc(CCN)cc1O,1.6,8.3,7.8,-12.9,11.0,1.2,/,/,/,
N#Cc1ccc(Cn2cc(C=O)c3ccccc32)cc1,73.6*,4.5,-85.7,4.7,8.8,2.5,60.6*,/,/,
COc1ccc(-n2nnnc2C(CCSC)N2CCC(n3c(=O)[nH]c4ccccc43)CC2)cc1 (stereo not given),56.5*,-16.3,/,34.4,17.0,/,42.4*,/,/,
CCCNC(=O)N1[C@H]2CC[C@@H]1C(C(=O)OC)=C(c1ccc3ccccc3c1)C2,20.3,1.8,7.5,3.9,-3.5,0.2,/,/,/,
COc1ccc(-c2ccc3c(c2)CNCc2cnnn2-3)cc1,-240.6,-218.2,/,-29.7,-14.3,/,/,/,/,
CC(=O)OC(C)(C)/C=C/C(=O)C(C)(O)C1[C@H](O)C[C@@]2(C)C3CC=C4C(CC[C@@H](O)C4(C)C)[C@]3(CO)C(=O)C[C@]12C (stereo not given in full),83.8*,72.3*,84.9*,61.0*,30.8,30.0,86.6*,73.3*,104.7*,
CN1C2CCC1CC(OC(=O)c1cccc(O)c1)C2 (stereo not given),8.0,4.0,-0.8,-13.3,16.8,4.2,/,/,/,
COC(COC(N)=O)C1=C(N2CC2)C(=O)C(C)=C(N2CC2)C1=O (stereo not given),97.9*,-4.6,-2.7,2.5,-5.9,-6.0,97.2*,/,/,
CCCCCN1C(=O)c2ccccc2[C@@]2(C(=O)OCC)Cc3cc(OC)ccc3[C@@H]12,/,34.6,/,23.7,35.1,/,/,/,/,
C[C@]12CCC3C(CC[C@@H]4C[C@H](O)CC[C@]34C)C1CCC2=O (stereo not given in full),7.1,9.9,-1.9,-11.3,16.0,8.5,/,/,/,
CC(=O)OC1(C)CC(C)C(=O)C(C(O)CC2CC(=O)NC(=O)C2)C1 (stereo not given),105.4*,77.3*,84.0*,85.8*,102.9*,88.7*,97.8*,/,/,
COc1ccc(CCNC2CCCCC2)cc1OC,11.3,18.6,-3.4,6.0,-14.6,3.1,/,/,/,
Cc1ccccc1CN1Cc2cnnn2-c2ccccc2C1C#N (stereo not given),95.3*,91.7*,98.0*,55.8*,95.7*,13.4,98.0*,96.7*,106.5*,
SMILES,Peg3 prom inh-1,HIF-2a block,MITF TRPM1 inh,TROY signal inh,TWEAK-Fn14 inh,EBV LMP1 NFkB,Peg3 prom inh-2,HIF-2a inh conf,HIF-1a counter,others
CC1=CC2/C=C(\C)CCC(O)C(O)/C=C/C(=O)C23C(=O)NC(CC(C)C)C3C1C (stereo not given),107.8*,92.5*,97.2*,60.5*,93.1*,13.4,98.0*,99.2*,102.0*,Mdm2-MdmX confirm=103.0*
O=Cc1cn(Cc2cccc([N+](=O)[O-])c2)c2ccccc12,101.3*,45.7*,23.6,68.3*,27.9,88.6*,/,63.0*,-8.4,
COc1ccc2c(c1)[nH]c1c(C)nccc12,18.1,38.4*,18.4,49.8,65.1*,37.6,/,11.6,86.0*,
O=[N+]([O-])c1ccc(NC2CCCC2)c2ccncc12,25.7,21.2,-1.2,-1.7,25.8,8.6,/,/,/,
COC(=O)C1=C(c2ccc(S(C)(=O)=O)cc2)C[C@@H]2CC[C@H]1N2C(=O)NCCNC(C)=O,11.3,3.5,1.1,-16.1,4.9,6.8,/,/,/,
CN(N)N=Nc1nc2c([nH]1)c(=O)n(C)c(=O)n2C,3.6,8.3,-3.4,-7.2,-0.4,-3.6,/,/,/,
COc1ccc(-n2c(/C=C/c3ccc(O)c(OC)c3)nc3ccccc3c2=O)cc1,55.5*,24.1,4.2,7.8,41.1,-2.5,68.8*,/,/,
O=C(O)C1CC2(Cl)C(Cl)=C(Cl)C1(Cl)C2(Cl)Cl (stereo not given),1.0,5.7,14.7,12.7,-1.7,-4.2,/,/,/,
C[C@@H]1O[C@@H](O[C@@H]2C=C3CCC4C(CC[C@]5(C)[C@@H](c6ccc(=O)oc6)CC[C@]45O)[C@@]3(C)CC2)[C@H](O)[C@H](O)[C@H]1O (stereo not given in full),94.7*,90.4*,82.2*,47.4,82.5*,88.1*,96.9*,43.3*,105.4*,Mdm2-MdmX confirm=86.6*
Nc1cc(C(=O)Nc2ccccc2F)ccc1N1CC2CC(C1)c1cccc(=O)n1C2 (stereo not given),-28.1,-35.0,/,-8.8,-1.7,-30.3,/,/,/,
